High-throughput results deposited in PubChem by Buhrlage Lab, Dana-Farber Cancer Institute and Novartis Institutes for BioMedical Research (Cambridge, Mass).
Rows were chosen to be rich in hits. Some 5% of all compounds tested hit in one or more screens of this group.
USP10 block = inhibitors of human USP10 deubiquitinase; purified USP10, Ub-rhodamine fluorescence, 60 min; hit rate 1.1% among 47,000; AID 1645856; Q14694; inhibition, % at 20 µM
UCHL1 inh = blocks human UCHL1 ubiquitin-rhodamine cleavage | P09936 | purified UCHL1, Ub-rhodamine cleavage fluorescence | inhibition, % at 20 µM | hit rate 0.2% among 47,000 | AID 1645859
USP7 inh = blocks human USP7 ubiquitin-rhodamine cleavage; purified USP7, Ub-rhodamine cleavage fluorescence; AID 1645854; hit rate 0.3% among 47,000; inhibition, % at 20 µM
Target sequence (Q93009 whole entry, looked up): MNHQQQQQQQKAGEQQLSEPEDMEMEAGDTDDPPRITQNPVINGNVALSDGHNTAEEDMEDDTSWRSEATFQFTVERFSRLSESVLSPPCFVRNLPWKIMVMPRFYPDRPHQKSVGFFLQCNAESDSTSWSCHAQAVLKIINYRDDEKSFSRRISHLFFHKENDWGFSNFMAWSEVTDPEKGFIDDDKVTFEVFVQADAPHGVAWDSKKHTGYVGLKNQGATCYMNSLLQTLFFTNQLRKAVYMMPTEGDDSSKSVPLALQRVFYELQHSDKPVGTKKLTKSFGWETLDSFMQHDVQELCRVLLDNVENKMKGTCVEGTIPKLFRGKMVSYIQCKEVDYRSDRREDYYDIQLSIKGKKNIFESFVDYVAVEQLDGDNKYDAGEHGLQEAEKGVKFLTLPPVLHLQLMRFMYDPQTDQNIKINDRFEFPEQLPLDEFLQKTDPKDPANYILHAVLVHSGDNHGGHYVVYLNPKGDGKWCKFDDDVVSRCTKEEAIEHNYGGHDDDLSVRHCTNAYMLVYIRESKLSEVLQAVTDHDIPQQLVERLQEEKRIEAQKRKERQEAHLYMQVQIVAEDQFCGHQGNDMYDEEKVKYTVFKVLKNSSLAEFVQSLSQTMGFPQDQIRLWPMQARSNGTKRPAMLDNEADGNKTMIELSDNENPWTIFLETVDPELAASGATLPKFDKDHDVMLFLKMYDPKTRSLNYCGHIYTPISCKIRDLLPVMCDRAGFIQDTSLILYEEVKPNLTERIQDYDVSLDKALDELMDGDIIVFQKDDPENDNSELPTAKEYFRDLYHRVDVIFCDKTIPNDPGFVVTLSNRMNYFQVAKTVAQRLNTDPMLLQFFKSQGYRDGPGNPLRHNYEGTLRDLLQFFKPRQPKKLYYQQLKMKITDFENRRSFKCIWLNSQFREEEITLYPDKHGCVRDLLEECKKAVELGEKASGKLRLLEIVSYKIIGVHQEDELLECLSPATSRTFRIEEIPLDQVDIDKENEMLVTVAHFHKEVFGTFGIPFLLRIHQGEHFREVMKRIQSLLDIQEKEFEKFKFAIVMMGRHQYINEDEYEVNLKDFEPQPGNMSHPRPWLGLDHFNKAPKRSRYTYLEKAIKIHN
USP8 inh = human USP8 deubiquitinase inhibition; P40818; purified USP8, Ub-rhodamine cleavage fluorescence, 30 min; inhibition, % at 20 µM; hit rate 4.2% among 47,000
The depositor's hits bear a star. No stated cut-off is given here; in the data, active means inhibition above about 30%; inactive means the rest.

SMILES	USP10 block	UCHL1 inh	USP7 inh	USP8 inh
Cc1c(S(=O)(=O)N2CCCCC2)cc(C(=O)N(C)Cc2ccccc2)n1C	0.1	-3.9	-2.2	-2.5
COc1ccc(C(C)NC(=O)c2cc(NC(C)=O)cc3nc(C)ccc23)cc1 (centres undefined)	-5.6	10.7	-10.1	58.2*
Cn1cc(CC(=O)NCc2ccc3c(c2)OCO3)c2cccnc21	-1.7	-2.4	-2.2	-30.6
COc1cccc(C(=O)Nc2nc(-c3nnn(-c4ccc(C)c(F)c4)c3C)ns2)c1	47.5*	7.2	15.8	55.7*
CC(OC(=O)c1cccc(N(C)C)c1)C(=O)Nc1sccc1C(N)=O (centres undefined)	-4.4	-0.8	-3.6	31.6*
CCC(C)N1CNc2c(c(=O)[nH]c(=O)n2Cc2ccco2)C1 (centres undefined)	30.5*	29.3	11.9	7.8
COc1cc(OC)c(NC(=O)Cn2c(=O)n(Cc3ccccc3Cl)c(=O)c3cc(OC)c(OC)cc32)cc1Cl	35.5*	-0.4	2.7	26.5
C/C=C/C[C@@H](C)[C@@H](O)[C@H]1C(=O)N[C@@H]([C@@H](C)O)C(=O)N(C)CC(=O)N(C)[C@@H](CC(C)C)C(=O)N[C@@H](CC(C)C)C(=O)N(C)[C@@H](CC(C)C)C(=O)N[C@@H](C)C(=O)N[C@H](C)C(=O)N(C)[C@@H](CC(C)C)C(=O)N[C@@H](CC(C)C)C(=O)N(C)[C@@H](C(C)C)C(=O)N1C	1.5	5.4	9.2	10.3
Cn1c(COc2cccc3cccnc23)nnc1SCC(=O)c1ccc(Cl)cc1Cl	36.1*	5.1	-53.5	57.9*
CCC(C(=O)Nc1cccc2nsnc12)c1ccccc1 (centres undefined)	1.2	3.3	0.1	37.4*
O=C(COC(=O)c1ccc2c(c1)OCO2)Nc1ccc2[nH]c(=O)[nH]c2c1	19.3	3.3	10.5	5.5
CC(=O)N(C)c1ccc(NC(=O)c2ccccc2Oc2ccccc2)cc1	-2.6	0.0	-5.3	-12.2
COc1ccc(NC(=O)C2[C@@H]3C(=O)N(C4CCCCC4)C(=O)[C@@H]3[C@H]3c4ccccc4C=CN23)cc1 (some centres undefined)	-15.5	-83.2	-54.6	77.7*
CCc1nnc(C(=O)Nc2ccc(C(=O)NCc3ccc(OC(C)C)cc3)cc2)s1	37.8*	3.6	10.9	-30.6
CCOc1cccc(-c2cc(C(=O)Nc3ccc4c(c3)OCO4)c3ccccc3n2)c1	-7.1	-5.8	-2.6	35.8*
COc1cc(NC(=O)c2ccco2)c(OC)cc1NC(=O)CN1CCCCC1	-4.9	3.1	-4.6	1.0
CCOc1cc2c(cc1OCC)C(c1ccc(OC)cc1)N(c1ccc(OC)c(Cl)c1)C(=O)C2 (centres undefined)	-4.0	11.4	14.5	35.6*
O=C(c1ccc(F)cc1)[C@@H]1[C@H](C(=O)OC(c2ccccc2)c2ccccc2)N2c3ccccc3C=CC2[C@@]12C(=O)Nc1ccccc12 (some centres undefined)	-8.9	-28.7	-33.8	-12.8
O=C(C1=NOC2(CCNCC2)C1)N1CCC(n2c(=O)[nH]c3ccccc32)CC1	0.6	0.5	-0.2	-8.6
Cc1cccc(NC(=O)Nc2ccc(C)n(CC(=O)Nc3ccccc3)c2=O)c1	13.1	-2.5	4.2	20.6
O=C(Nc1ccccc1)c1c(O)c2cnn(Cc3ccccc3)c2[nH]c1=O	3.0	-0.1	4.7	56.8*
COc1ccc(-c2cc3nc([C@H](C)NC(=O)COc4ccccc4F)nn3cn2)cc1	18.4	7.3	27.0	16.7
CCN1c2ccc(S(=O)(=O)N3CCOCC3)cc2N(Cc2c(F)cccc2F)C1C (centres undefined)	1.1	-1.7	2.4	-26.4
Cc1nc(SCC(=O)NC(C)c2ccccc2)c2oc3ccccc3c2n1 (centres undefined)	39.7*	2.0	3.8	10.7
Cc1cccc(NC(=O)C2CC(=O)NC(N3CCN(c4ccccc4)CC3)=N2)c1 (centres undefined)	3.0	1.6	-3.1	33.9*
SMILES	USP10 block	UCHL1 inh	USP7 inh	USP8 inh
Cc1nc(C2CCCN2C(=O)c2ccccn2)nc2c1CCC(=O)N2Cc1cccc(F)c1 (centres undefined)	-1.7	0.2	1.8	10.7
CN(C)CCN1C(=O)C(O)=C(C(=O)c2cc3ccccc3o2)C1c1ccc(F)cc1 (centres undefined)	2.3	2.9	3.6	-41.3
CCCCCCCC/C=C\CCCCCCCc1cc(O)cc(O)c1C(=O)O	0.8	0.4	4.1	1.4
COc1ccc2c(CNCCC3=CCCCC3)c(C(=O)O)n(Cc3ccc(F)cc3)c2c1	10.2	4.1	-112.2	3.5
COc1ccc(-c2c(C)c(C(=O)c3ccco3)n3ccc4cc(OC)c(OC)cc4c23)cc1OC	-9.4	-7.2	-16.2	67.8*
O=C(Oc1ccc(-c2nccc(-c3cccs3)n2)cc1)c1ccccc1	6.1	2.1	4.0	5.8
CCCn1c(=O)c2nscc2n(CC(=O)Nc2ccccc2)c1=O	0.0	0.1	0.2	-1.6
CCc1noc(C)c1C(=O)N1CCCCC1c1cc(=O)n2[nH]ccc2n1 (centres undefined)	3.3	-4.0	-0.5	-47.5
O=C(Cn1c(=O)n(CC(=O)NC2CCCC2)c(=O)c2ccccc21)Nc1ccc(F)cc1	16.3	-1.8	1.9	37.3*
O=C(NCc1ccc(F)cc1)Nc1cccc2ccccc12	1.7	0.1	4.5	70.8*
NC(=O)c1nc(-c2ccccn2)nc2c1[nH]c(=O)n2-c1ccc2c(c1)OCO2	-4.5	2.7	5.7	-153.8
O=C(Cn1c(=O)c2ccccc2c2ccccc21)Nc1ccc2c(c1)OCO2	42.3*	9.4	27.4	87.4*
O=C(CSc1cn[nH]n1)Nc1cc(C(F)(F)F)ccc1Cl	-1.4	-0.6	5.1	14.5
COc1ccc(-c2nc3n(n2)C(CC(=O)Nc2cccc4ccccc24)C(=O)N3)cc1 (centres undefined)	40.5*	1.3	6.8	51.4*
Cc1ccc(NC(=O)c2cc(-c3ccccn3)nc3c(Cl)cccc23)nc1	-4.0	-6.5	24.4	63.2*
COc1cccc(/C=C/C(=O)Nc2ccc(C)c(Cl)c2)c1	11.2	5.6	-93.3	31.6*
CCc1ccc(CN(C)C(=O)c2ccc(NS(=O)(=O)c3ccc(F)c(F)c3)cc2)cc1	37.9*	8.5	8.9	18.5
O=C(CN(C(=O)c1ccc(-c2ccccc2)[nH]1)c1ccc2c(c1)OCCO2)NC1CCCCC1	-4.7	2.7	2.9	0.1
Cc1ccc(N2CCO[C@@H]3CN(Cc4ccncc4)CC[C@@H]3C2)nn1	-1.6	1.4	5.0	-4.2
CC(=O)Nc1cc(C(=O)NC2CCCC2)c2ccc(C)nc2c1	-6.6	4.3	-9.0	33.6*
Cc1cccc(C(=O)N2CCN(c3nc(-c4ccc(Cl)cc4)no3)CC2)c1	2.3	8.7	-12.9	8.8
O=C(c1ccccc1)c1c(-c2ccccc2)oc2ccc(NS(=O)(=O)c3ccc(Cl)cc3)cc12	32.9*	9.9	15.8	23.2
O=C(Nc1ccc(NS(=O)(=O)c2ccc3c4c(cccc24)CC3)cc1)c1ccccc1	-3.8	0.3	2.5	43.2*
O=C(/C=C/c1ccc(Cl)cc1)Nc1cccc(-c2nc3ncccc3o2)c1	-0.8	-0.6	6.1	6.7
COc1ccc(CCC(=O)Nc2nnc(C3CC(=O)N(c4ccccc4)C3)s2)cc1 (centres undefined)	34.0*	0.9	4.6	-13.6
COCC(=O)N1CC[C@H]2COC(=O)N[C@@H]2C1	-2.9	-3.1	-0.2	3.6
Cc1ccc(C(=O)N2CCC3(CC2)CC2(CO3)Nc3ccccc3-n3cccc32)cn1 (centres undefined)	-0.2	2.9	-24.3	66.8*
CC(C)c1ccc(C2(C)NC(=O)N(Cc3csc(-c4ccccc4)n3)C2=O)cc1 (centres undefined)	-2.0	-3.3	-2.0	-8.3
